Test results taken from PubChem BioAssay.

These compounds were tested against Homeobox protein Hox-A13 (Mus musculus) (UniProt Q62424) (assay: disruptors of Hoxa13 oligonucleotide interaction – biochemical, fluorescence polarization, labeled oligonucleotide, primary screen (AID 1185)). Conditions: Hoxa13:DNA binding, 15 min, higher = more signal, called active from +8 up or from −8 down.
Chain of Homeobox protein Hox-A13 (Mus musculus) (Q62424 whole entry, looked up): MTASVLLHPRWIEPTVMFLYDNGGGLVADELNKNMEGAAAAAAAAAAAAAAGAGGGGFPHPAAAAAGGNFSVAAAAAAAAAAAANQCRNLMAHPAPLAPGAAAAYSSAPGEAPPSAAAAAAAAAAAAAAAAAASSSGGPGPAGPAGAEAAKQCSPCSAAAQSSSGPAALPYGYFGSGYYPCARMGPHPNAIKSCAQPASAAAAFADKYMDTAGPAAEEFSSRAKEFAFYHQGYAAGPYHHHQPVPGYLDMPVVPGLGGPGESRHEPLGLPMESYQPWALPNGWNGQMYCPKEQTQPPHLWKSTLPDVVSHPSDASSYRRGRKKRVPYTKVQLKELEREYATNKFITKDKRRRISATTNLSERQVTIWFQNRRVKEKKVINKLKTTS

z-score, inactive:
COC(=O)C1(C)C=C2C(=C(c3ccccc3)C(=O)C2C)CN1 (stereo unspecified) -7.29
C=CCC(OC(C)=O)[C@@H]1[C@@H](N(Cc2cc3ccccc3o2)C(=O)Cc2ccc(F)cc2)c2cc(OCCCO)ccc2N1C(=O)Cc1ccc(OC)cc1 (stereo partly specified) -2.68
COc1ccccc1CN1C(=O)c2ccccc2[C@@]2(Cc3ccccc3N(C(C)C)C2=O)[C@@H]1c1ccc(CO)cc1 -0.215
N#Cc1ccc(NN2C(C(O)c3cc(C(F)(F)F)cc(C(F)(F)F)c3)C=CC3C(=O)N(c4ccccc4)C(=O)C32)cc1 (stereo unspecified) -1.5
COc1ccccc1CN1C(=O)c2ccccc2[C@@H](C(=O)NCC(F)(F)F)[C@@H]1c1ccc(CO)cc1 -2.99
CN(C)C(=O)[C@@]1(Cc2ccccc2)N=C(c2ccc(OCCCO)cc2)O[C@H]1c1ccccc1CN=[N+]=[N-] -1.69
CCCCC(=C=CC[C@H](O)c1ccccc1OCCO)C[C@H](O)COCc1ccccc1 -4.61
CCCC[C@@H]1C[C@H]1[C@@H](NS(=O)(=O)c1cccc2cccnc12)c1ccc(-c2ccccc2)cc1 -0.507
Cn1cccc1C(O)C1C=CC2C(=O)NC(=O)C2N1Nc1ccccn1 (stereo unspecified) -5.35
C=C(/C(=C/C[C@H](OC(=O)c1ccncc1)c1ccc(OCCO)cc1)c1cnc2ccccc2c1)C(C)C -3.29
COC(=O)[C@@]1(Cc2ccc(F)cc2)[C@H]2c3cc(C(=O)N(C)C)n(Cc4ccc(OC)c(OC)c4)c3C[C@H]2CN1C(=O)c1ccccc1 -3.65
CC(C)NC(=O)[C@@H]1c2ccccc2C(=O)N(CC23CC4CC(CC(C4)C2)C3)[C@H]1c1ccc(CO)cc1 -4.68
O=C1O[C@@H](c2ccccc2)[C@@H](c2ccccc2)N2[C@@H](c3ccccc3OCCO)[C@]3(C(=O)Nc4ccc(C#CCCO)cc43)[C@@H](C(=O)O)[C@H]12 -5.33
CN(C)CCCNC(=O)[C@@H]1c2ccccc2C(=O)N(Cc2cc(F)cc(C(F)(F)F)c2)[C@H]1c1ccc(CO)cc1 -3.29
CCCNC(=O)[C@@H]1c2ccccc2C(=O)N(c2ccc(C)cn2)[C@H]1c1ccc(CO)cc1 -2.4
COC(=O)[C@H]1COC(c2ccc(OCCCO)cc2)=N1 -3.56
CO[C@H]1O[C@H](CO)[C@@H](OC(=O)Nc2ccc3c(c2)OCO3)[C@H](OC(=O)Nc2ccccc2-c2ccccc2)[C@@H]1OC(=O)Nc1ccccc1-c1ccccc1 -2.64
COCCCNC(=O)[C@@]1(C)c2ccccc2C(=O)N(Cc2ccc(OC(F)(F)F)cc2)[C@H]1c1ccc(CO)cc1 -2.89
COCCCNC(=O)[C@@]1(CCS(=O)(=O)c2ccccc2)N=C(c2ccc(OCCCO)cc2)O[C@H]1c1ccccc1 -6.18
C/C=C\[C@@H](NCc1ccccc1Br)[C@@H](O)Cc1ccccc1 -1.47
CN1C(=O)[C@@]2(CCC(=O)OC(C)(C)C)N=C(c3ccc(OCCCO)cc3)O[C@H]2c2ccccc21 -4.88
O=C(CS)NCCCCCNC(=O)[C@@H]1C[C@@H]2C(=O)N[C@@H](Cc3ccccc3)C(=O)N2[C@@H]1c1ccc(O)cc1 -2.5
C#C[C@@H](CC)O[Si](C#Cc1ccc(Oc2ccccc2)cc1)(C(C)C)C(C)C -0.279
COC(=O)[C@]1(CO)N=C(c2ccc(OCCCO)cc2)O[C@@H]1c1ccccc1N=[N+]=[N-] -6.14
COc1ccc([Si](C)(C)[C@@H]2[C@@H](CC(=O)N3CCC[C@H]3CO)O[C@]3(C(=O)N(Cc4cccc(N5CCC5=O)c4)c4ccccc43)[C@H]2C)cc1 -2.64
COC(=O)[C@@]1(Cc2ccc(OC)cc2)[C@H]2c3cc(C(=O)N4CCCC4)n(Cc4cc(F)c(F)c(F)c4)c3C[C@H]2CN1C(=O)c1ccccc1 -2.27
C=C(CCCC)C(=O)CC[C@@H](OC(C)=O)c1cccc(OCCO)c1 -3.72
COc1ccc([Si](C)(C)[C@@H]2[C@@H](CCO)O[C@]3(C(=O)N(Cc4ccc(NC(C)=O)cc4)c4ccccc43)[C@H]2C)cc1 -5.34
CN(C)c1ccc(C(O)C2C=CC3C(=O)N(c4ccccc4)C(=O)C3N2Nc2ccccc2F)cc1 (stereo unspecified) -5.07
CC(C)(C)OC(=O)CC[C@]1(C(=O)NCc2ccccc2)N=C(c2ccc(OCCCO)cc2)O[C@H]1c1ccccc1 -6.62
CC(C)[Si]1(C(C)C)O[C@@H](c2ccccc2)c2cc(C3CC3)nc(-c3ccccc3)c21 -1.21
CC(C)NC(=O)[C@@]1(c2ccc([N+](=O)[O-])cc2)CC(=O)N(CC23CC4CC(CC(C4)C2)C3)[C@@H]1c1ccc(CO)cc1I -3.26
COCC1=C2[C@@H](CCc3ccccc3)OB(O)C[C@@H]2n2c(=O)n(-c3ccccc3)c(=O)n2C1 -4.79
O=C1O[C@@H](c2ccccc2)[C@@H](c2ccccc2)N2[C@@H](c3ccc(O)cc3)[C@]3(C(=O)Nc4ccccc43)[C@@H](C(=O)O)[C@H]12 -4.72
O=C1c2ccccc2[C@@]2(Cc3ccccc3N(C3CC3)C2=O)[C@H](c2ccc(CO)cc2)N1Cc1ccccc1C(F)(F)F -2
CC(C)(C)OC(=O)CC[C@]1(C(N)=O)COC(c2ccc(OCCCO)cc2)=N1 -1.89
